The record followed here is PMC7862700, “An all-to-all approach to the identification of sequence-specific readers for epigenetic DNA modifications on cytosine”.

What all share (experiment): DAPPL (digital affinity profiling via proximity ligation, sequencing); 10 mM Tris-HCl pH 7.5, 50 mM NaCl, 1 mM DTT, 4% glycerol, room temperature, 30 min; GST-TFs on glutathione beads, 16-mer random dsDNA library, 0.1% formaldehyde crosslink after washing; high values mean tight binding
One assay has as its target T1, FEV (Homo sapiens, UniProt Q99581 1-238).
T1 sequence: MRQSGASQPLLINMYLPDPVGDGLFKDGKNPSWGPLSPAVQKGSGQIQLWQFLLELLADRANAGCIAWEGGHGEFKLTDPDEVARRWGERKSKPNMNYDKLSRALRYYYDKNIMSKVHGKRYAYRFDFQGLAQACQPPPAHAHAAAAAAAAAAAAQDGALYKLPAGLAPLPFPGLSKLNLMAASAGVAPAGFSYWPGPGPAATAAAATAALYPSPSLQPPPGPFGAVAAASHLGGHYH
Conditions: protein: recombinant; tags: N-terminal GST; dsDNA, one strand shown. Put shortly:
(§1)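 After expression in yeast as GST fusions, human transcription factors were bound to glutathione beads, DNA-barcoded and mixed with a tag-only sample. The pools were incubated with 200 nmole of a 16-mer random double-stranded DNA library in Tris/NaCl/DTT/glycerol buffer (30 min, room temperature), washed and crosslinked with 0.1% formaldehyde. Proximity ligation with BsaI/T4 ligase ran for 1 h at 37 °C, before PCR amplification and sequencing on an Illumina NextSeq500. Binding signal is a hexamer's read frequency for a factor divided by its frequency for the tag-only sample.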

Another assay has as its target ETV5 (Homo sapiens, UniProt P41161 1-510). Conditions: protein: recombinant; tags: N-terminal GST; dsDNA, one strand shown. Put shortly:
as §1

A further assay concerns the target HSF1 (Homo sapiens, UniProt Q00613 1-529). Conditions: protein: recombinant; tags: N-terminal GST; chain copies: 3; dsDNA, one strand shown. Put shortly: as §1
A further assay has as its target T2, SPIC (Homo sapiens, UniProt Q8N5J4 1-248).
T2 sequence: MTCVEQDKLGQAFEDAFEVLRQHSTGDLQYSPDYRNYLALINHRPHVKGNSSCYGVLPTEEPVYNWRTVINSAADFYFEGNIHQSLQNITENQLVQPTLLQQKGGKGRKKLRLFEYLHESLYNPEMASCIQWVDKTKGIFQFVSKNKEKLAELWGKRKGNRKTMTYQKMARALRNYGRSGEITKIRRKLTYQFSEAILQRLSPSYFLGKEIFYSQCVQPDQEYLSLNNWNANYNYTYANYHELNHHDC
Conditions: protein: recombinant; tags: N-terminal GST; dsDNA, one strand shown. Put shortly:
as §1

The target in another assay is ELF4 (Homo sapiens, UniProt Q99607 1-663). Conditions: protein: recombinant; tags: N-terminal GST; dsDNA, one strand shown. Put shortly:
as §1

A further assay concerns the target T3, ELK4 (Homo sapiens, UniProt P28324-2 1-405).
T3 sequence: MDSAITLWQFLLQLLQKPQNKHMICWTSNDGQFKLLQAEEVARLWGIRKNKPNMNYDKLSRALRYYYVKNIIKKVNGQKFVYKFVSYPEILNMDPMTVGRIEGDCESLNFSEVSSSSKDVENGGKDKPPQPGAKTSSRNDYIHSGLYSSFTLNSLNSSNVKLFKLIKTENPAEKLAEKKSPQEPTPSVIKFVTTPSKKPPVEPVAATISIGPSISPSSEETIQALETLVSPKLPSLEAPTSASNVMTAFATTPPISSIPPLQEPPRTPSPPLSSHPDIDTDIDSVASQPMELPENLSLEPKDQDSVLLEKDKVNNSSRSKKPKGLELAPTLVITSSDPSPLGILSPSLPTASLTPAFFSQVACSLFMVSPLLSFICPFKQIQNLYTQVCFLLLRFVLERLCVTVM
Conditions: protein: recombinant; tags: N-terminal GST; dsDNA, one strand shown. Put shortly:
as §1

Another assay addresses T4, ETV2 (Homo sapiens, UniProt O00321 1-342).
T4 sequence: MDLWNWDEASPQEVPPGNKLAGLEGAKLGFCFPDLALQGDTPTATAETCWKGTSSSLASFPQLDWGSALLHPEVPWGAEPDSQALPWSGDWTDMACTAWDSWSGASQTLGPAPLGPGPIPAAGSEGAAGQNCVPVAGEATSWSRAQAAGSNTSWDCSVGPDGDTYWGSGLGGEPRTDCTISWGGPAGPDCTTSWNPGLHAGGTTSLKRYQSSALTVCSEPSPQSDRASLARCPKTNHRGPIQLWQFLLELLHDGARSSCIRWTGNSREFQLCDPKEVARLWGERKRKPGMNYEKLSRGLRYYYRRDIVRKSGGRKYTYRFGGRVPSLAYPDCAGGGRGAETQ
The following applies: protein: recombinant; tags: N-terminal GST; dsDNA, one strand shown. Put shortly: as §1

The target of a further assay is T5, ELF3 (Homo sapiens, UniProt P78545 1-371).
T5 sequence: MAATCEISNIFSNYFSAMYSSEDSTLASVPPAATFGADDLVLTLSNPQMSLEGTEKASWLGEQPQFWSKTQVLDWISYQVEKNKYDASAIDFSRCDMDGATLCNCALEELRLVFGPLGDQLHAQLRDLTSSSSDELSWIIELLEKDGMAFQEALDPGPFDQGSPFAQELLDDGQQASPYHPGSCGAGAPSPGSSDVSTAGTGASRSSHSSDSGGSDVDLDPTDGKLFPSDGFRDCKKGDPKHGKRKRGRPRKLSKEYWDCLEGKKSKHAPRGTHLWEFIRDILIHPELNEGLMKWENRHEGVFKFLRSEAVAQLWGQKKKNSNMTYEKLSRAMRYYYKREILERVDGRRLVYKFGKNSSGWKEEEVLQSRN
Conditions: protein: recombinant; tags: N-terminal GST; dsDNA, one strand shown. Put shortly: as §1

Another assay deals with CRX (Homo sapiens, UniProt O43186 1-299). The following applies: protein: recombinant; tags: N-terminal GST; dsDNA, one strand shown. Put shortly:
as §1

The target in a further assay is ETV1 (Homo sapiens, UniProt P50549 1-477). The following applies: protein: recombinant; tags: N-terminal GST; dsDNA, one strand shown. Put shortly: as §1
In a further assay the target is T6, ERF (Homo sapiens, UniProt P50548 1-548).
T6 sequence: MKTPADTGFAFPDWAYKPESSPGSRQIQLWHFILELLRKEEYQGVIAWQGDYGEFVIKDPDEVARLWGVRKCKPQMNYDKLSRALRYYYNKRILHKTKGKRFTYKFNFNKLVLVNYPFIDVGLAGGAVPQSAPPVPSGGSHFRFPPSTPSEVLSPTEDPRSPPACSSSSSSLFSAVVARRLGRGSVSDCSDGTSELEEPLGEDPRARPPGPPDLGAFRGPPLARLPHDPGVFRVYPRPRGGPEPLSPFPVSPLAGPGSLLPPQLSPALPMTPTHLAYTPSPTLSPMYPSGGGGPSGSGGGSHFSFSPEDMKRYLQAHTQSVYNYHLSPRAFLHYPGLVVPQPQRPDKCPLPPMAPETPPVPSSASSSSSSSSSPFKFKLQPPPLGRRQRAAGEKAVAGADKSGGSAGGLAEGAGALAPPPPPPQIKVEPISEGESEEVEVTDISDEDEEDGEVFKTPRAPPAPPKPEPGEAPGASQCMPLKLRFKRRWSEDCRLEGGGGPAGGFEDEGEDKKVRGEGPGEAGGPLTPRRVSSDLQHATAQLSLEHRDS
Conditions: protein: recombinant; tags: N-terminal GST; dsDNA, one strand shown. Put shortly: as §1

Another assay concerns the target T7, ETV3L (Homo sapiens, UniProt Q6ZN32 1-361).
T7 sequence: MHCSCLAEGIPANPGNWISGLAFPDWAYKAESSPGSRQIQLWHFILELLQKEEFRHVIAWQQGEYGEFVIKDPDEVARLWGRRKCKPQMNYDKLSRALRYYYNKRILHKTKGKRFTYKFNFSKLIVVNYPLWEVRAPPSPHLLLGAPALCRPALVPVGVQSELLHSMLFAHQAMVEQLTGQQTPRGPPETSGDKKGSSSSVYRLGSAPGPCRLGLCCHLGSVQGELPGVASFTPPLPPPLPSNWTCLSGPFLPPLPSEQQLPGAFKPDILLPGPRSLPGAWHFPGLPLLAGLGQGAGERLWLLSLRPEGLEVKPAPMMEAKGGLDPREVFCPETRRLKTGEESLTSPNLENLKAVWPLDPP
Conditions: protein: recombinant; tags: N-terminal GST; dsDNA, one strand shown. Put shortly: as §1

For another assay, the target named is T8, ETS2 (Homo sapiens, UniProt P15036 1-469).
T8 sequence: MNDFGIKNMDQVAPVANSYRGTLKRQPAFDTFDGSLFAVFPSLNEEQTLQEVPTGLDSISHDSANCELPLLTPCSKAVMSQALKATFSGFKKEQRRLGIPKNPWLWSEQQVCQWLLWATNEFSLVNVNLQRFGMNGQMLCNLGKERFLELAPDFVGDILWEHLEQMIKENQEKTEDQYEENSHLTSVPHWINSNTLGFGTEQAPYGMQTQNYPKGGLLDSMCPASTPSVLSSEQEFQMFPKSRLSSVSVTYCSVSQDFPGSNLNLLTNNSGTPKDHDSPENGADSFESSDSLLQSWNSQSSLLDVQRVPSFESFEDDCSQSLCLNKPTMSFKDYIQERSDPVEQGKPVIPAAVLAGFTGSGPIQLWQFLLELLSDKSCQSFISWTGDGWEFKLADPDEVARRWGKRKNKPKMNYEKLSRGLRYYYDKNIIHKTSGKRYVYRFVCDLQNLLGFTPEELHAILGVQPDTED
Conditions: protein: recombinant; tags: N-terminal GST; dsDNA, one strand shown. Put shortly: as §1

The target in the next assay is T9, SPDEF (Homo sapiens, UniProt O95238 1-335).
T9 sequence: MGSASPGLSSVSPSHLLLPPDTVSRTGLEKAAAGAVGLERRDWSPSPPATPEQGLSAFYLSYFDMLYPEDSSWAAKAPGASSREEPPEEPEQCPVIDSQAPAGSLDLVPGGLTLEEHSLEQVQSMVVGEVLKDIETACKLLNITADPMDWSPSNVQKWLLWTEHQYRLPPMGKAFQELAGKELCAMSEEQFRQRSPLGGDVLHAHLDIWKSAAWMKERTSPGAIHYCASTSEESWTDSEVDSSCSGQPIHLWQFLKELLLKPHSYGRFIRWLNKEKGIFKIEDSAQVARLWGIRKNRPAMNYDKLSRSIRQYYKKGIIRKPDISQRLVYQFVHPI
Conditions: protein: recombinant; tags: N-terminal GST; dsDNA, one strand shown. Put shortly:
as §1

A further assay has as its target T10, ETV7 (Homo sapiens, UniProt Q9Y603 1-341).
T10 sequence: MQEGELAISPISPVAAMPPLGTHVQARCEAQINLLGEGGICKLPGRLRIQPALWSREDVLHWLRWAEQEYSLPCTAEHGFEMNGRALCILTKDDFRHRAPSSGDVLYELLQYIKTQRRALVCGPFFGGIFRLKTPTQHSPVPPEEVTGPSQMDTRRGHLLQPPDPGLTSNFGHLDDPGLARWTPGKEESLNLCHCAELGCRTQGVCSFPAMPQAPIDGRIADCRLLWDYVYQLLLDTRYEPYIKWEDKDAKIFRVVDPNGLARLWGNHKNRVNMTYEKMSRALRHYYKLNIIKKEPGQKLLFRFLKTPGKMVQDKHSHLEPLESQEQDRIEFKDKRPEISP
The following applies: protein: recombinant; tags: N-terminal GST; dsDNA, one strand shown. Put shortly: as §1

In the next assay the target is T11, ELF5 (Homo sapiens, UniProt Q9UKW6-2 1-255).
T11 sequence: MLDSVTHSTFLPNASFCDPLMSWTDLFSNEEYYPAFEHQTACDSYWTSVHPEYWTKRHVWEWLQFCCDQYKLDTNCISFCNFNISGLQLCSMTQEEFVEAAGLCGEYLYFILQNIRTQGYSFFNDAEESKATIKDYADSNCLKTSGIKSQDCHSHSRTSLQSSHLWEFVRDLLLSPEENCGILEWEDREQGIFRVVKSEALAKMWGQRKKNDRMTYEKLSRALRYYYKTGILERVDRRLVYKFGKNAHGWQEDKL
The following applies: protein: recombinant; tags: N-terminal GST; dsDNA, one strand shown. Put shortly: as §1

In the next assay the target is T12, ETV3 (Homo sapiens, UniProt P41162-2 1-143).
T12 sequence: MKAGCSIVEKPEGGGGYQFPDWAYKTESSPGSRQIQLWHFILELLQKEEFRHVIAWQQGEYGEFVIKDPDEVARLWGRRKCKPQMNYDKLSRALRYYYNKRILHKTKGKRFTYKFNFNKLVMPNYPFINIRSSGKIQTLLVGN
Conditions: protein: recombinant; tags: N-terminal GST; dsDNA, one strand shown. Put shortly:
as §1

A further assay addresses ETV6 (Homo sapiens, UniProt P41212 1-452). Conditions: protein: recombinant; tags: N-terminal GST; dsDNA, one strand shown. Put shortly:
as §1

ETV6, sequence (P41212 whole entry): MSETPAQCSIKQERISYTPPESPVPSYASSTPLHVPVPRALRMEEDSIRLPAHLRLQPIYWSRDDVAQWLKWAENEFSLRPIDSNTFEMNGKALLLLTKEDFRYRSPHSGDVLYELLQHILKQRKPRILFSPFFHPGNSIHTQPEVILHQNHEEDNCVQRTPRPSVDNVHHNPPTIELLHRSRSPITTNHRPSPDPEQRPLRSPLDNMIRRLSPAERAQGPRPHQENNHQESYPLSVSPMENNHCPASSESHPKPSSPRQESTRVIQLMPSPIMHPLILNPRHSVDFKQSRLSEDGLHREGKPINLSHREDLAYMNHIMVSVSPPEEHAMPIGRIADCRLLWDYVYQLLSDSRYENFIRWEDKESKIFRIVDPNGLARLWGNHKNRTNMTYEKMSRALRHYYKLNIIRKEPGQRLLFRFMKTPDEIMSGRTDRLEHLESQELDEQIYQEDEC
CRX, sequence (O43186 whole entry): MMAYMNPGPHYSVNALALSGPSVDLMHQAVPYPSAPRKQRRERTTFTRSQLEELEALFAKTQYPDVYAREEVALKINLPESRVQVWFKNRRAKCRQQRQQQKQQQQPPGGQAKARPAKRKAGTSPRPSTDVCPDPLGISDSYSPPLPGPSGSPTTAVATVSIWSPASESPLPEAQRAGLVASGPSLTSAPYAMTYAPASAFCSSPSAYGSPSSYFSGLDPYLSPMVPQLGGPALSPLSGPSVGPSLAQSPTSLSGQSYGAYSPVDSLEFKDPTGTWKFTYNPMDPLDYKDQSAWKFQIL
ETV1, sequence (P50549 whole entry): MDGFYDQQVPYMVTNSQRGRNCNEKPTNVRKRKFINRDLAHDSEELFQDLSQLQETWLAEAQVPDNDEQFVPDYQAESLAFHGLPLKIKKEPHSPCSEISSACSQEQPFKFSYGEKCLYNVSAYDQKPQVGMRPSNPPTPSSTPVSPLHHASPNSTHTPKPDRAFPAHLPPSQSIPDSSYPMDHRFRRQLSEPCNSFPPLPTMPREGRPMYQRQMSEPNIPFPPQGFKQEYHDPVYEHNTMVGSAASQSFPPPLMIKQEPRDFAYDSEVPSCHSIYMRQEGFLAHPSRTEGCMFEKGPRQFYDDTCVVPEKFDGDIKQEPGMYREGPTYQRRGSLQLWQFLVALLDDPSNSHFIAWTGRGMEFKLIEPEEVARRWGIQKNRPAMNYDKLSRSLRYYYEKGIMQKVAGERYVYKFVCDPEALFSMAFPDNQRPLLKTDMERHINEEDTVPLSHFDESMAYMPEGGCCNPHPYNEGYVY
ETV5, sequence (P41161 whole entry): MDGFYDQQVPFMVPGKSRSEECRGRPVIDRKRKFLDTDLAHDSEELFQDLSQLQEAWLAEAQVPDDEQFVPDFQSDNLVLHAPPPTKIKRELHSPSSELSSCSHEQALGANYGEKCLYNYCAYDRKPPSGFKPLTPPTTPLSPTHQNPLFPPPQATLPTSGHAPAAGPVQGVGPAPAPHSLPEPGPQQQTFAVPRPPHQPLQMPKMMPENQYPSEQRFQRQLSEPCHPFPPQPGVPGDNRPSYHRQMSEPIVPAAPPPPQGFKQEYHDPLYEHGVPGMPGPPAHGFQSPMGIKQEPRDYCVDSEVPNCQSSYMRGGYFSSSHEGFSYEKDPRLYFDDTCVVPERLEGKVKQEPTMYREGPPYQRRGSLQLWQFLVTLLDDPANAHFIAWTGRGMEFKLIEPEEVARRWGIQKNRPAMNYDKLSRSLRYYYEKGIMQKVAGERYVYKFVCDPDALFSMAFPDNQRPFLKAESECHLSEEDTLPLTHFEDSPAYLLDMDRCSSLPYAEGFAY
HSF1, sequence (Q00613 whole entry): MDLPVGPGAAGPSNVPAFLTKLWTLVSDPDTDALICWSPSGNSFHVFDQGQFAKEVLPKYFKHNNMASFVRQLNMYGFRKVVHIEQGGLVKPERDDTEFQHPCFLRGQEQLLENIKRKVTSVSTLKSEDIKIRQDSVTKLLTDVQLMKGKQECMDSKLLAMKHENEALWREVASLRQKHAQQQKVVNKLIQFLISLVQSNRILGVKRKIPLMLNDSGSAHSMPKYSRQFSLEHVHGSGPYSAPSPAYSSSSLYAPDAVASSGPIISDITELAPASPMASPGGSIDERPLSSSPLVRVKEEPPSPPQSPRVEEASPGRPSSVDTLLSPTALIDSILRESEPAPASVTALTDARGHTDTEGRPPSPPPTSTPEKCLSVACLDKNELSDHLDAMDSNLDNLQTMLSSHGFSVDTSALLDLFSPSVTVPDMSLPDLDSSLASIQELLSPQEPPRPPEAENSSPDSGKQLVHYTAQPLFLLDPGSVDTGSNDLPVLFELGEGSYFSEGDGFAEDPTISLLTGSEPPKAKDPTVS
ELF4, sequence (Q99607 whole entry): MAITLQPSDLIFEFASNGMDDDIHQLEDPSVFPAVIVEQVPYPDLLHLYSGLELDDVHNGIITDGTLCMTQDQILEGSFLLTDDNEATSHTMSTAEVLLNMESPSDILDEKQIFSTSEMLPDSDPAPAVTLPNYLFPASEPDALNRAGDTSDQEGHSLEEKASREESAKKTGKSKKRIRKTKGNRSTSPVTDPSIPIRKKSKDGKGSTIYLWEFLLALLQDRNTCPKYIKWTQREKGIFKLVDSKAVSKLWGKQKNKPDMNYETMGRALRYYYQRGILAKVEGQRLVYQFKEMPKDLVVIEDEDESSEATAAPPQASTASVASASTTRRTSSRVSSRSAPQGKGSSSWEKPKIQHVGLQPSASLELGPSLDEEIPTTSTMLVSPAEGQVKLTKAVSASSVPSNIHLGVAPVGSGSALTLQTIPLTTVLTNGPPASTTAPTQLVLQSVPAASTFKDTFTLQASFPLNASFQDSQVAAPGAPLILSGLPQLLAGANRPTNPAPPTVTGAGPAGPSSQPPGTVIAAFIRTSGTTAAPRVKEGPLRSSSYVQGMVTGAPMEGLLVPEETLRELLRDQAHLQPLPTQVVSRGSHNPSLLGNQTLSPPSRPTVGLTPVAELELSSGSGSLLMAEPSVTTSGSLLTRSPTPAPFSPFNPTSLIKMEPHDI

In the case of TTGCAT, the binding signal was 1.35 fold enrichment (6-mer frequency, TF over GST control) with FEV; 1.39 fold enrichment (6-mer frequency, TF over GST control) with ETV5; 1.3 fold enrichment (6-mer frequency, TF over GST control) in the assay with HSF1; 1.59 fold enrichment (6-mer frequency, TF over GST control) with SPIC; 1.4 fold enrichment (6-mer frequency, TF over GST control) with ELF4; 1.31 fold enrichment (6-mer frequency, TF over GST control) with ELK4. Besides, the binding signal was 1.53 fold enrichment (6-mer frequency, TF over GST control) with ETV2; 1.38 fold enrichment (6-mer frequency, TF over GST control) with ELF3; 1.33 fold enrichment (6-mer frequency, TF over GST control) with CRX; 1.5 fold enrichment (6-mer frequency, TF over GST control) with ETV1; 1.37 fold enrichment (6-mer frequency, TF over GST control) in the assay with ERF; 1.56 fold enrichment (6-mer frequency, TF over GST control) with ETV3L. Further, the binding signal in the assay with ETS2 was 1.42 fold enrichment (6-mer frequency, TF over GST control); with SPDEF, 1.51 fold enrichment (6-mer frequency, TF over GST control); with ETV7, 1.35 fold enrichment (6-mer frequency, TF over GST control); with ELF5 it was 1.4 fold enrichment (6-mer frequency, TF over GST control); with ETV3 it was 1.49 fold enrichment (6-mer frequency, TF over GST control); with ETV6, 1.38 fold enrichment (6-mer frequency, TF over GST control).
